Source: PubChem BioAssay
Hits are enriched below; roughly 22% of the tested compounds scored in any of these assays.
CYP2C19 inh = inhibitors of human CYP2C19. P33261. CYP2C19 Supersomes, luciferin-H EGE luminescence, 30 min. inhibition, % at 5 µM. actives 21% (n = 96,000). AID 778;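 active = CYP2C19 inhibition above a set limit at 5 µM in the primary screen, cut at about 50% in these data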
CYP2C9 act = increases human cytochrome P450 2C9 activity. P11712. recombinant CYP2C9, luciferin-H conversion, luminescence; active compounds read high; factor 1 = untreated enzyme, 0 = blocked. activation factor at 5 µM. actives 1.4% (n = 96,000);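 active = activation factor of 2 or more for CYP2C9 at a 5 µM dose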
Target sequence (P11712 whole entry, looked up): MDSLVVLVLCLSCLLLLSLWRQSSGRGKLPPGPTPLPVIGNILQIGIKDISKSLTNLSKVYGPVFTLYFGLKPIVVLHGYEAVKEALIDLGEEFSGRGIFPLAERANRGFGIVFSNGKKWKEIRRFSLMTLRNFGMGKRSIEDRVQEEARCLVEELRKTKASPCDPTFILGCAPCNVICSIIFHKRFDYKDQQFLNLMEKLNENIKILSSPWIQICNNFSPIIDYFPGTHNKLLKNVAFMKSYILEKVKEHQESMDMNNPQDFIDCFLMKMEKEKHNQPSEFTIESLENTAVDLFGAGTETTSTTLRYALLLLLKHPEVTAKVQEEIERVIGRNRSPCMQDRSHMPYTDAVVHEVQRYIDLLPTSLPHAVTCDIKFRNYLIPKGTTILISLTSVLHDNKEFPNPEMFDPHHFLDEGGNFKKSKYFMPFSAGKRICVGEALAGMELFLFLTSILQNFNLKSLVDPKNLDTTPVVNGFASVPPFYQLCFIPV
Measles CPE = protection of cells from measles virus; AID 841; protection (pct of control), % at 4 µM; Measles virus-infected cells, CPE protection, absorbance; actives 1.5% (n = 140,000); in the data active = protection mostly above about 24%, no sharp cut-off; inactive = mostly below about 26%
CYP2C9 inh = human CYP2C9 inhibition | CYP2C9 Supersomes, luciferin-H conversion, luminescence | inhibition, % at 5 µM | actives 20% (n = 96,000);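 active = blocking of liver enzyme CYP2C9 beyond about 50% at 5 µM, limit read from the data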
CYP2C19 act = cytochrome P450 2C19 (human) activation | recombinant CYP2C19, luciferin-H EGE luminescence; active compounds read high; 0 = fully inhibited enzyme, 1 = untreated enzyme | activation factor at 5 µM | AID 1025 | 96,000 tested, under 10 active;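 active = activation factor of at least 2 at 5 µM in the primary screen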
A number is an active result.

For Cc1sc2nc(SCC(=O)c3cc(C)n(CC4CCCO4)c3C)n(C(C)C)c(=O)c2c1C (stereo unspecified) the results were CYP2C19 inh 82.2, CYP2C9 act inactive, Measles CPE inactive, CYP2C9 inh 88.4 and CYP2C19 act inactive.
Screening O=C1CCCc2[nH]nc(-c3cccnc3)c21 returned CYP2C19 inh inactive, CYP2C9 act inactive, Measles CPE inactive, CYP2C9 inh inactive and CYP2C19 act inactive.
`COC(=O)CSc1nnc(CNc2ccc(F)cc2)o1` gave CYP2C19 inh inactive, CYP2C9 act inactive, Measles CPE inactive, CYP2C9 inh inactive and CYP2C19 act inactive.
`COc1ccccc1/C=C/C(=O)OCCN1CCOCC1` gave Measles CPE inactive.
For Cn1c2ccccc2c(=O)c2c(=O)n(C3CCCCC3)c(-c3cccs3)nc21 the results were CYP2C19 inh inactive, CYP2C9 act inactive, Measles CPE inactive, CYP2C9 inh 95 and CYP2C19 act inactive.
Screening O=C(NCc1ccc2c(c1)OCO2)C1CC(=O)N(CCc2ccccc2)C1 (stereo unspecified) returned CYP2C19 inh inactive, CYP2C9 act inactive, Measles CPE inactive, CYP2C9 inh 77 and CYP2C19 act inactive.
CC/C(=N\O)c1ccc(O)c(OC)c1 was read as CYP2C19 inh inactive, CYP2C9 act inactive, Measles CPE inactive, CYP2C9 inh inactive and CYP2C19 act inactive.
`Cn1c(SCc2nc(-c3cccs3)no2)nnc1C1CCCCC1` gave CYP2C19 inh 78.0, CYP2C9 act inactive, Measles CPE inactive, CYP2C9 inh inactive and CYP2C19 act inactive.
Screening O=C(c1ccccc1)c1ccccc1N/C=C/c1nnnn1-c1ccccc1 returned CYP2C19 inh 73, CYP2C9 act inactive, Measles CPE inactive, CYP2C9 inh inactive and CYP2C19 act inactive.
Clc1ccc(OCCn2ccnc2)c2ccccc12 was read as CYP2C19 inh 97, CYP2C9 act inactive, Measles CPE inactive, CYP2C9 inh 91 and CYP2C19 act inactive.
Screening Cc1cc(N2CCN(c3ccc(F)cc3)CC2)nc2cc(O)ccc12 returned CYP2C19 inh inactive, CYP2C9 act 3.2, Measles CPE inactive, CYP2C9 inh inactive and CYP2C19 act inactive.
`Cc1ccc(CC(CC(=O)O)C(=O)NCc2ccccc2)cc1` (stereo unspecified) gave Measles CPE inactive.
Screening Cc1cc(Cl)ccc1OC(C)C(=O)Nc1ccccc1N1CCOCC1 (stereo unspecified) returned CYP2C19 inh 90.0, CYP2C9 act inactive, Measles CPE inactive, CYP2C9 inh 96.9 and CYP2C19 act inactive.
`NCCCCCc1nnc(SC/C=C/c2ccccc2)o1` gave CYP2C19 inh inactive, CYP2C9 act inactive, Measles CPE inactive, CYP2C9 inh inactive and CYP2C19 act inactive.
COc1ccc(N(C(=O)c2ccco2)S(=O)(=O)c2ccccc2)cc1 was read as CYP2C19 inh 87, CYP2C9 act inactive, Measles CPE inactive, CYP2C9 inh 92 and CYP2C19 act inactive.
`O=C(c1ccco1)N1CCN(c2ncnc3sc4c(c23)CCC4)CC1` gave CYP2C19 inh 72.2, CYP2C9 act inactive, Measles CPE inactive, CYP2C9 inh 86.3 and CYP2C19 act inactive.
Screening CCn1cc(C2=NOC(C(=O)Nc3cccc(C(C)=O)c3)C2)c(C)n1 (stereo unspecified) returned CYP2C19 inh inactive, CYP2C9 act inactive, Measles CPE inactive, CYP2C9 inh inactive and CYP2C19 act inactive.
O=C(/C=C/c1cccc(C(F)(F)F)c1)Nc1cccc(C(F)(F)F)c1 was read as CYP2C19 inh inactive, CYP2C9 act 2.9, Measles CPE inactive, CYP2C9 inh inactive and CYP2C19 act inactive.
For Cc1cccc(NC(=O)CNc2cc(C)ccc2C)c1 the results were CYP2C19 inh 84, CYP2C9 act inactive, Measles CPE inactive, CYP2C9 inh inactive and CYP2C19 act inactive.
`C/C(Cl)=C\Cn1c(N2CCCCCC2)nc2c1c(=O)n(C)c(=O)n2C` gave CYP2C19 inh inactive, CYP2C9 act inactive, Measles CPE inactive, CYP2C9 inh 85 and CYP2C19 act inactive.
Screening NCCc1nnc(SCC(N)=O)o1 returned CYP2C19 inh inactive, CYP2C9 act inactive, CYP2C9 inh inactive and CYP2C19 act inactive.
Screening Cc1cc(O)c(C(C)C)cc1NS(=O)(=O)c1ccccc1 returned CYP2C19 inh 86.3, CYP2C9 act inactive, Measles CPE inactive, CYP2C9 inh inactive and CYP2C19 act inactive.
For CC(C)(C)NC(=O)Cn1c(SCC(N)=O)nc2ccccc21 the results were CYP2C19 inh inactive, CYP2C9 act inactive, Measles CPE inactive, CYP2C9 inh inactive and CYP2C19 act inactive.
For C/C(N)=C(/C#N)C(=O)COC(=O)c1ccccc1O the results were Measles CPE inactive.
For O=C(Nc1cccnc1)c1ccc(F)cc1 the results were Measles CPE inactive.
OCc1ccccc1NC(=S)Nc1cccnc1 was read as CYP2C19 inh inactive, CYP2C9 act inactive, Measles CPE inactive, CYP2C9 inh inactive and CYP2C19 act inactive.
`COc1cccc(SCc2noc(C(=O)NC(C)C)c2C(=O)O)c1` gave CYP2C19 inh inactive, CYP2C9 act inactive, Measles CPE inactive, CYP2C9 inh 61.3 and CYP2C19 act inactive.
CCOC(=O)COC(=O)c1ccc(O)cc1 was read as CYP2C19 inh inactive, CYP2C9 act inactive, Measles CPE inactive, CYP2C9 inh inactive and CYP2C19 act inactive.
Cn1c2ccccc2c2c(C(=O)N3CCN(c4ccccn4)CC3)cn(C3CCCC3)c(=O)c21 was read as CYP2C19 inh 69, CYP2C9 act inactive, Measles CPE inactive, CYP2C9 inh 94 and CYP2C19 act inactive.
For c1ccc(-c2ccccc2-c2nc(-c3cccnc3)no2)cc1 the results were CYP2C19 inh 73, CYP2C9 act inactive, Measles CPE inactive, CYP2C9 inh 96 and CYP2C19 act inactive.
COc1ccccc1N1CC(C(=O)Nc2nnc(SCc3ccccn3)s2)CC1=O (stereo unspecified) was read as Measles CPE inactive.
`COc1ccc(C(=O)Cn2nnc(-c3ccccc3NC(=O)C(F)(F)F)n2)cc1` gave CYP2C19 inh inactive, CYP2C9 act inactive, Measles CPE inactive, CYP2C9 inh inactive and CYP2C19 act inactive.
Screening CCN(CC)CCN1C(=O)C(=O)/C(=C(/O)c2ccc(OC)cc2)C1c1cccs1 (stereo unspecified) returned CYP2C19 inh inactive, CYP2C9 act inactive, Measles CPE inactive, CYP2C9 inh inactive and CYP2C19 act inactive.
`COc1ccc(OC)c(C2C(C#N)=C(N)Oc3c2c(C)nn3-c2cccc(Cl)c2)c1` (stereo unspecified) gave CYP2C19 inh 82.6, CYP2C9 act inactive, Measles CPE inactive, CYP2C9 inh 98.5 and CYP2C19 act inactive.
Screening O=C(CCn1cccc1)Nc1nccs1 returned CYP2C19 inh inactive, CYP2C9 act inactive, Measles CPE inactive, CYP2C9 inh inactive and CYP2C19 act inactive.
Screening CC(C)C(=O)NC(=S)Nc1ccccc1C(F)(F)F returned CYP2C19 inh 73, CYP2C9 act inactive, Measles CPE inactive, CYP2C9 inh 63 and CYP2C19 act inactive.
